Data published in PubChem BioAssay (Tox21).
Calls of active or inactive are those of the source. A call without a number means that no potency is given here. Unless noted, calls follow the shape of the dose curve; as a rule, active = well fitted curve in the direction sought with a large enough effect in the repeat runs; inconclusive = weak or mixed curves; inactive = no such curve, though single readings can be large; an effect the other way counts as inactive or inconclusive.

Columns and labels:
[1] = qHTS assay to identify small molecule antagonists of the thyroid receptor (TR) signaling pathway - cell viability counter screen (AID 743064); also: nearly all actives have a fitted effect of over 50% in size; also: potency is read from the fitted curve at half-maximal effect
Method in brief: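 GH3.TRE-Luc rat pituitary cells dosed after 4 hr plating, co-stimulated with T3 at 1 nM final, incubated 23.5 h at 37 C. Viability measured in the same wells by CellTiter-Fluor fluorescence after 30 min further at 37 C.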

[2] = qHTS assay to identify small molecule antagonists of the estrogen receptor alpha (ER-alpha) signaling pathway - cell viability counter screen (AID 743074; calls by dose curve; also: nearly all actives have a fitted effect of over 45% in size; also: potency is read from the fitted curve at half-maximal effect)
[3] = qHTS assay to identify small molecule antagonists of the estrogen receptor alpha (ER-alpha) signaling pathway using the BG1 cell line - cell viability counter screen (AID 743081);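 also: compound given together with 17beta-estradiol as the ER stimulus; nearly all actives have a fitted effect of over 45% in size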; also: potency is read from the fitted curve at half-maximal effect
Aromatase (Homo sapiens) = Aromatase (Homo sapiens) (UniProt P11511); assay: qHTS assay to identify aromatase inhibitors (AID 743083); also: nearly all actives have a fitted effect of over 55% in size; also: potency is read from the fitted curve at half-maximal effect
[4] = qHTS assay to identify aromatase inhibitors - cell viability counter screen (AID 743084);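 also: cells stimulated with testosterone during compound exposure; nearly all actives have a fitted effect of over 55% in size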; also: potency is read from the fitted curve at half-maximal effect
[5] = target: Aryl hydrocarbon receptor (Homo sapiens) (UniProt P35869); assay: qHTS assay to identify small molecule that activate the aryl hydrocarbon receptor (AhR) signaling pathway (AID 743085); also: nearly all actives have a fitted effect of over 15% in size; also: potency is read from the fitted curve at half-maximal effect;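 as to activation: HG2L7.5c1 human HepG2 liver cells with stably integrated DRE-driven firefly reporter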
Method in brief: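 HepG2 cells stably carrying a 20-DRE firefly luciferase reporter (HG2L7.5c1) treated with compound for 24 hr at 37C. Luciferase read by ONE-Glo luminescence, with CellTiter-Fluor viability read first.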

[6] = qHTS assay to identify small molecule that activate the aryl hydrocarbon receptor (AhR) signaling pathway - cell viability counter screen (AID 743086); also: nearly all actives have a fitted effect of over 45% in size; also: potency is read from the fitted curve at half-maximal effect
Method in brief: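 HepG2-AhR-luc (HG2L7.5c1) cells, 4000/well, treated 24 h at 37 C with compound; viability measured as CellTiter-Fluor fluorescence after 30 min in the same wells as the luciferase read.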

[7] = target: Peroxisome proliferator-activated receptor gamma (Homo sapiens) (UniProt P37231); assay: qHTS assay to identify small molecule agonists of the peroxisome proliferator-activated receptor gamma (PPARg) signaling pathway (AID 743094; active = well fitted activation curve with a large enough effect in the signal ratio in the repeat runs, not every such curve was filed as active; inconclusive = weak or mixed curves, or effect the other way; inactive = no such curve, though single readings can be large or run the other way; the % refers to the signal ratio)
Method in brief: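 Agonism was assessed in a beta-lactamase reporter system, HEK293H cells with a stably integrated UAS-bla construct under PPARg control; the 17 h treatment at 37C preceded a 1 h room-temperature FRET substrate read.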

[8] = qHTS assay to identify small molecule antagonists of the peroxisome proliferator-activated receptor gamma (PPARg) signaling pathway - cell viability counter screen (AID 743194); also: nearly all actives have a fitted effect of over 55% in size; also: potency is read from the fitted curve at half-maximal effect
Method in brief: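 Cytotoxicity counter screen in PPARg-bla HEK293H cells, same wells as reporter assay. Compounds plus 50 nM rosiglitazone (final) for 17 h at 37 C, then viability read by CellTiter-Glo luminescence.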

[9] = qHTS assay for small molecule agonists of the antioxidant response element (ARE) signaling pathway (AID 743202; active = well fitted activation curve with a large enough effect in the signal ratio in the repeat runs, not every such curve was filed as active; inconclusive = weak or mixed curves, or effect the other way; inactive = no such curve, though single readings can be large or run the other way; the % refers to the signal ratio; also: potency is read from the fitted curve at half-maximal effect)
Method in brief: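 HepG2 ARE-bla cells; 16 h treatment at 37 C; FRET-based beta-lactamase fluorescence read after 2 h substrate incubation at room temperature.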

[10] = qHTS assay for small molecule agonists of the antioxidant response element (ARE) signaling pathway - cell viability counter screen (AID 743203; calls by dose curve; also: nearly all actives have a fitted effect of over 55% in size; also: potency is read from the fitted curve at half-maximal effect)
Method in brief: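 ATP content via CellTiter-Glo luminescence served as the viability measure. Cells: ARE-bla HepG2, 2,000 per well. Exposure: 16 hrs, 37C/5% CO2.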

[11] = qHTS assay for small molecule activators of the heat shock response signaling pathway - cell viability counter screen (AID 743209); also: nearly all actives have a fitted effect of over 50% in size
Method in brief: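 Compounds dissolved in DMSO were added to overnight-plated HSE-bla HeLa cells and left 5 h at 37 C. Cell viability was quantified by luminescence using CellTiter-Glo.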

[12] = target: Estrogen receptor (Homo sapiens) (UniProt P03372); assay: qHTS assay to identify small molecule agonists of the estrogen receptor alpha (ER-alpha) signaling pathway (AID 743075; calls by dose curve)
[13] = target: Estrogen receptor (Homo sapiens) (UniProt P03372); assay: qHTS assay to identify small molecule agonists of the estrogen receptor alpha (ER-alpha) signaling pathway using the BG1 cell line (AID 743079); conditions: BG1Luc4E2 cells, ERE-luciferase agonist, 22 h; activation: at 70.3 µM (top of the series); also: nearly all actives have a fitted effect of over 20% in size
[14] = qHTS assay to identify small molecule antagonists of the estrogen receptor alpha (ER-alpha) signaling pathway using the BG1 cell line (AID 743080; calls by dose curve;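 also: BG1 cells stimulated with 17beta-estradiol alongside compound; nearly all actives have a fitted effect of over 25% in size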; also: potency is read from the fitted curve at half-maximal effect)
Method in brief: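 Quantitative HTS on the Tox21 10K library: BG1 cells with endogenous ER-alpha and ERE-luciferase reporter, 17beta-estradiol stimulation, 21.5 h compound exposure, luminescence endpoint with parallel fluorescence cytotoxicity counter-read.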

[15] = qHTS assay to identify small molecule antagonists of the thyroid receptor (TR) signaling pathway (AID 743065); also: nearly all actives have a fitted effect of over 55% in size; also: potency is read from the fitted curve at half-maximal effect
Method in brief: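 GH3.TRE-Luc rat pituitary cells (two TREs driving luciferase) were dosed with compound, then stimulated with 1 nM T3 (final) for 23.5 h at 37 C. ONE-Glo luminescence was the read-out, with CellTiter-Fluor fluorescence as the cytotoxicity counter-screen.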

[16] = tested on: thyroid hormone receptor (rat, GH3 cells); assay: qHTS assay to identify small molecule agonists of the thyroid receptor (TR) signaling pathway (AID 743066; calls by dose curve)
[17] = qHTS assay for small molecule activators of the heat shock response signaling pathway (AID 743210; active = well fitted activation curve with a large enough effect in the signal ratio in the repeat runs, with a control signal flat, not every such curve was filed as active; inconclusive = weak or mixed curves; the % refers to the signal ratio;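 also: HeLa cells with beta-lactamase reporter driven by heat shock elements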)
Method in brief: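 Following overnight attachment, HSE-bla HeLa cells received test compounds for 5 h at 37 C; beta-lactamase activity was then detected via FRET substrate fluorescence.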

[18] = target: Estrogen receptor (Homo sapiens) (UniProt P03372); assay: qHTS assay to identify small molecule antagonists of the estrogen receptor alpha (ER-alpha) signaling pathway (AID 743069; active = well fitted curve in the direction sought with a large enough effect in the signal ratio in the repeat runs, not every such curve was filed as active; inconclusive = weak or mixed curves, or effect the other way; inactive = no such curve, though single readings can be large or run the other way; the % refers to the signal ratio; also: potency is read from the fitted curve at half-maximal effect)
Method in brief: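 In this cell-based reporter format, GripTite HEK293 cells harbouring ER-alpha-UAS-bla were grown overnight with 2% charcoal-stripped FBS, dosed with DMSO-dissolved compounds, then challenged with 17beta-estradiol. After 18 hr at 37C, beta-lactamase activity was detected by FRET fluorescence.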

[19] = target: Peroxisome proliferator-activated receptor gamma (Homo sapiens) (UniProt P37231); assay: qHTS assay to identify small molecule antagonists of the peroxisome proliferator-activated receptor gamma (PPARg) signaling pathway (AID 743191; calls by dose curve; also: nearly all actives have a fitted effect of over 30% in size)
Method in brief: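 GeneBLAzer PPARg UAS-bla HEK293H cells, 5 h post-plating, exposed to compounds 17 h at 37C. LiveBLAzer B/G FRET substrate added for 1 h at room temperature; beta-lactamase reporter read by fluorescence intensity.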

Aromatase (Homo sapiens), sequence (P11511 whole entry, looked up): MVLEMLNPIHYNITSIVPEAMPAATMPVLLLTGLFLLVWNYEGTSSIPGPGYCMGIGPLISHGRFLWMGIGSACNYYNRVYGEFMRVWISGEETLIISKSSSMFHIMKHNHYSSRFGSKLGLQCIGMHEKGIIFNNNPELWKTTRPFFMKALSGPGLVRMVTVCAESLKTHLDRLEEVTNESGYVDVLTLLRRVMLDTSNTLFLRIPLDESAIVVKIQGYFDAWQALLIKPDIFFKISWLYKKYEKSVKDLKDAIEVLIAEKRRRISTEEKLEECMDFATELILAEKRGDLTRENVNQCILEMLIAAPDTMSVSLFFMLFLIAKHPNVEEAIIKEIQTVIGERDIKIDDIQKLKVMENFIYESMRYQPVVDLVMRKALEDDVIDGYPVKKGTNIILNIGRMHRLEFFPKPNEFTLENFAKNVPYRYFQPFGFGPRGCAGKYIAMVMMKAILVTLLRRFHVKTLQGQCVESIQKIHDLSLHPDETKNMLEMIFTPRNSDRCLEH
Estrogen receptor (Homo sapiens), sequence (P03372 whole entry, looked up): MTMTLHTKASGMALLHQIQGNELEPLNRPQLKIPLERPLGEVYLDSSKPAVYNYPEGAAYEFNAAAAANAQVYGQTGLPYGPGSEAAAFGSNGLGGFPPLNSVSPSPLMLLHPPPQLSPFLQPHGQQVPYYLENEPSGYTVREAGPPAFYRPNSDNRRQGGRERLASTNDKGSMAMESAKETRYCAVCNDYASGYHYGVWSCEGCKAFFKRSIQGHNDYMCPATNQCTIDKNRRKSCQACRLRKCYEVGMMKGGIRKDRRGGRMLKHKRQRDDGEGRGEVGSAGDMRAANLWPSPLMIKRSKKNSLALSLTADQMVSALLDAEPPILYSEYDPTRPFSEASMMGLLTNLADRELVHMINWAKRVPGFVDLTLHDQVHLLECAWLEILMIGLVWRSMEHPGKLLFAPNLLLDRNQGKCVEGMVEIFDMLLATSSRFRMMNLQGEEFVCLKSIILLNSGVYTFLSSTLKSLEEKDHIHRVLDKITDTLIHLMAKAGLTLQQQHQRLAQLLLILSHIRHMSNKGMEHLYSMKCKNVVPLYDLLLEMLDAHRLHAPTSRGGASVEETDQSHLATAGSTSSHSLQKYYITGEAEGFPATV
Peroxisome proliferator-activated receptor gamma (Homo sapiens), sequence (P37231 whole entry, looked up): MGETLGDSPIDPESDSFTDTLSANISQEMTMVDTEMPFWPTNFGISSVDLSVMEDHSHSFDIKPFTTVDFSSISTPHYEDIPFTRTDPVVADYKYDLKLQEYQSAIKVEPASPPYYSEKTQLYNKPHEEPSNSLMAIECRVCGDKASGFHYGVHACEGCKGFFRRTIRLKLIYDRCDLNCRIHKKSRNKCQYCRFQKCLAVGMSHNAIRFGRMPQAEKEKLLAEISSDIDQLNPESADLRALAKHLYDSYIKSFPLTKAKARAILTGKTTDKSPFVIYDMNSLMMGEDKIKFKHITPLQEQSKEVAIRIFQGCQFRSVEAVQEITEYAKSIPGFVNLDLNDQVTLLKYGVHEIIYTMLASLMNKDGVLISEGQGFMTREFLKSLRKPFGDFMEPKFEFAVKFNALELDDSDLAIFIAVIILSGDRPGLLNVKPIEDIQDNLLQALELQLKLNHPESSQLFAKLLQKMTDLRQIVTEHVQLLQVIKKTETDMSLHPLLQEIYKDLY
Aryl hydrocarbon receptor (Homo sapiens), sequence (P35869 whole entry, looked up): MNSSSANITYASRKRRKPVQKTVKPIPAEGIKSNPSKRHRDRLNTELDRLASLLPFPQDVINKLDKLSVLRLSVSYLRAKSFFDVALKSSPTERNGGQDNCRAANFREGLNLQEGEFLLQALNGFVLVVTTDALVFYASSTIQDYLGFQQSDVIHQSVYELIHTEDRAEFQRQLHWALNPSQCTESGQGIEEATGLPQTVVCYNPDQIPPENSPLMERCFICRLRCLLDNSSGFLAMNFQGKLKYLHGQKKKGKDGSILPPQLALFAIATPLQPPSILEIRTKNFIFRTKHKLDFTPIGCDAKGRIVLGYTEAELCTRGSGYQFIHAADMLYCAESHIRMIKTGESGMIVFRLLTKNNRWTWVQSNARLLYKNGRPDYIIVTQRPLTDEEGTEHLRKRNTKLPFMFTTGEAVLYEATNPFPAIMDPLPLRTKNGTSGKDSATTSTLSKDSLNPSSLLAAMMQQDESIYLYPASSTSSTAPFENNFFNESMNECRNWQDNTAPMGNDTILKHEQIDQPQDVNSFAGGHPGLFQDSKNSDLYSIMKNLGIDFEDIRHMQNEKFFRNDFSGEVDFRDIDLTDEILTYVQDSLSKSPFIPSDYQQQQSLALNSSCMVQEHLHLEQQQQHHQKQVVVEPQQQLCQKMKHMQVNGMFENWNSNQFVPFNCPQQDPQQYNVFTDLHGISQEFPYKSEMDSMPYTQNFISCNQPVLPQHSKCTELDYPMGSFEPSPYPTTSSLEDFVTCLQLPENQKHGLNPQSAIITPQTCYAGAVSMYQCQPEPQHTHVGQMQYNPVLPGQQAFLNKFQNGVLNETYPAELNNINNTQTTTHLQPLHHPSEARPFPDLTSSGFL

| SMILES | Potency [1] | Potency [2] | Potency [3] | Potency (Aromatase (Homo sapiens)) | Potency [4] | Potency [5] | Potency [6] | Potency [7] | Potency [8] | Potency [9] | Potency [10] | Potency [11] | Potency [12] | Potency [13] | Potency [14] | Potency [15] | outcome [16] | Potency [17] | Potency [18] | Potency [19] |
| --- | --- | --- | --- | --- | --- | --- | --- | --- | --- | --- | --- | --- | --- | --- | --- | --- | --- | --- | --- | --- |
| O=C(O)c1ccc(OCCCOc2ccc(C(=O)O)cc2)cc1 | inactive | inactive | inactive | inactive | inactive | inactive | inactive | inactive | inactive | inactive | inactive | inactive |  |  |  |  |  |  |  |  |
| Oc1ccc(Cl)c2cccnc12 | 7.5 µM (active) | inactive | inactive | 3.35 µM (active) |  | 11.9 µM (active) | inactive | inactive |  | 23.7 µM (active) | inactive | inactive | inactive | inactive | inactive |  |  |  |  |  |
| O=C=Nc1ccc(Cl)c(Cl)c1 |  | inactive | inactive | inactive | inactive | 47.8 µM (active) | inactive | inactive | inactive |  | inactive | inactive | inactive | inactive | inactive | inactive | inactive | inactive |  |  |
| COc1cc(C(=O)NC2CCN(C)CC2)ccc1Nc1ncc2c(n1)N(C1CCCC1)CC(F)(F)C(=O)N2C |  | 40 µM (active) |  |  | 25 µM (active) | inactive |  | inactive | 50.4 µM (active) |  | 28.1 µM (active) |  | inactive |  | 0.25 µM (active) | 0.0628 µM (active) |  | inactive | 1.59 µM [inconclusive] (active) |  |
| CC1(CN2CCC(n3c(=O)[nH]c4ccccc43)CC2)OCc2ccccc2-n2cccc21 (stereo unspecified) | 29.8 µM (active) | inactive | inactive |  | inactive | inactive |  |  |  |  | 33.5 µM (active) | inactive | inactive |  | 29.8 µM (active) |  |  | inactive |  |  |
| O=[N+]([O-])c1cc(C2CCCCC2)c(O)c([N+](=O)[O-])c1 | 9.66 µM (active) |  | 6.09 µM (active) | 17.2 µM (active) | 17.2 µM (active) | inactive | 30.5 µM (active) |  |  |  | 24.3 µM (active) | inactive | inactive |  |  |  |  |  | 6.15 µM [inconclusive] (active) |  |
| C=CC(=O)OCC1CC2CC1C1CCC(COC(=O)C=C)C21 (stereo unspecified) |  |  | inactive | inactive | inactive |  | inactive | inactive |  |  | inactive |  |  |  |  | 61.1 µM (active) | inactive |  |  |  |
| CN1CCCC(n2nc(Cc3ccc(Cl)cc3)c3ccccc3c2=O)CC1 (stereo unspecified) | 21.1 µM (active) | inactive |  | inactive | inactive | inactive | inactive | inactive |  |  | 29.8 µM (active) | inactive | inactive | inactive | inactive |  |  |  | inactive |  |
| O=C1c2ccccc2C(=O)C1c1ccc(Br)cc1 | inactive | inactive | inactive | inactive | inactive | 11.9 µM (active) | inactive | inactive | inactive |  | inactive | inactive | inactive | inactive | inactive |  |  |  | inactive |  |
| COC(=O)CS | inactive | inactive | inactive | inactive | inactive | inactive | inactive | inactive | inactive | inactive | inactive |  | inactive | inactive | inactive |  |  | inactive | inactive |  |
| O=C(O)C[C@H](NC(=O)OCc1ccccc1)C(=O)O | inactive | inactive | inactive | inactive | inactive | inactive | inactive | inactive | inactive |  |  |  | inactive | inactive | inactive |  |  | inactive | inactive | inactive |
| CCOC(=O)[C@H](CCc1ccccc1)N[C@@H](C)C(=O)N(CC(=O)O)C1Cc2ccccc2C1 |  |  | inactive | inactive | inactive | inactive | inactive | inactive | inactive | inactive | inactive | inactive | inactive | inactive | inactive | inactive | inactive |  | inactive | inactive |
| COc1cc(Nc2c(C#N)cnc3cc(OCCCN4CCN(C)CC4)c(OC)cc23)c(Cl)cc1Cl | 11.9 µM (active) | 26.8 µM (active) |  | 26.6 µM (active) |  | inactive | 13.3 µM (active) |  | 21.1 µM (active) |  | 18.8 µM (active) | inactive |  |  |  |  |  |  |  |  |
| COc1ccccc1Oc1c(NS(=O)(=O)c2ccc(C(C)(C)C)cc2)nc(-c2ncccn2)nc1OCCO | inactive |  | inactive | inactive | inactive | inactive |  | inactive | inactive |  | inactive | inactive | inactive | inactive | inactive |  |  |  | inactive |  |
| CN1C(=O)c2ccccc2C1=O |  |  |  | inactive | inactive | inactive | inactive | inactive |  |  | inactive |  |  |  |  | inactive | inactive |  |  |  |
| C[C@H]1c2cccc(O)c2C(O)=C2C(=O)[C@]3(O)C(O)=C(C(N)=O)C(=O)[C@@H](N(C)C)[C@@H]3[C@@H](O)[C@@H]21 |  | inactive | inactive | inactive | inactive | inactive | inactive | inactive | inactive |  | inactive | inactive | inactive | inactive | inactive | inactive | inactive |  |  |  |
| CC(C)=CC(=O)C=C(C)C |  | inactive | inactive | inactive | inactive | inactive | inactive | inactive | inactive |  | inactive | inactive | inactive | inactive | inactive | inactive | inactive |  | inactive |  |
| CCCCCCCC/C=C\CCCCCCCCCCCC(=O)O | inactive | inactive | inactive | inactive | inactive |  | inactive | inactive | inactive | inactive | inactive | inactive | inactive |  | inactive |  |  | inactive | inactive |  |
